According to the supplement of paper PMC10849652:
Targets with a hit are over-represented here; the source holds about 8,800 in all. About 0.5% of all pairs of compound and target were hits. A number with no mark means an inactive call.

Assays:
Test in all cases: log2 fold change, soluble protein after heating vs DMSO (PISA); higher = thermal stabilisation; K562 lysate, 10 uM; active = over 0.2 and 3.5 SD of the protein, either way, in both replicates (recomputed)
erlotinib = compound: C#Cc1cccc(Nc2ncnc3cc(OCCOC)c(OCCOC)cc23)c1 [erlotinib]
Summary of the method: (§1)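 Log-two fold change in thermal stability relative to solvent controls is reported from duplicates. For each sample, crude K562 extract from dounce-homogenised pellets in PBS pH 7.4 with 1 mM MgCl2, at 1 mg/mL protein, was treated with 10 μM compound for 30 min. Aliquots heated for 3 min across 48°C-58°C were pooled, brought to 0.5% NP-40 at 4°C and cleared at 21,000xg for 90 min. The supernatant was quantified by TMTpro 16plex LC-MS/MS with channel sums equalised.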

[1] = compound: C/C(=N\NC(=O)C1=CC(=CC=C1)S(=O)(=O)N2CCOCC2)/C3=C(C=CC(=C3)Cl)O
Summary of the method: as §1

[2] = compound: C1=CC(=CC=C1C2=NC3=C(N2)C=C(C=C3)C(=O)N)OC4=CC=C(C=C4)Cl
Summary of the method: as §1

[3] = compound: C1=CC2=C(C=CC(=C2)/C=C\3/C(=O)NC(=NCC4=CC=CS4)S3)N=C1
Summary of the method: as §1

[4] = compound: C1=CC2=NC=CN=C2C=C1/C=C/3\C(=O)NC(=O)S3
Summary of the method: as §1

[5] = compound: C1=CC=C(C=C1)C2=NC(=C(N2)C3=CC=NC=C3)C4=CC(=C(C=C4)Cl)O
Summary of the method: as §1

[6] = compound: C1=CC=C2C(=C1)C3=NNC4=CC=CC(=C43)C2=O
Summary of the method: as §1

[7] = compound: C1CCN(C1)C(=O)NC2=CC=CC(=C2)NC3=NC=C(C(=N3)NCCC4=CN=CN4)Br
Summary of the method: as §1

[8] = compound: C1CN(CCC1(CC2=CC=C(C=C2)Cl)N)C3=NC=NC4=C3C=CN4
Summary of the method: as §1

IRAK-1-4 Inhibitor I = compound: C1COCCN1CCN2C3=CC=CC=C3N=C2NC(=O)C4=CC(=CC=C4)[N+](=O)[O-] [IRAK-1-4 Inhibitor I]
Summary of the method: as §1

ibrutinib = compound: C=CC(=O)N1CCC[C@@H](n2nc(-c3ccc(Oc4ccccc4)cc3)c3c(N)ncnc32)C1 [ibrutinib]
Summary of the method: as §1

[9] = compound: CC(=O)c1cnc2ccc(-c3cc(Cl)c(O)c(Cl)c3)nc2c1N[C@H]1CC[C@H](CN(C)C)CC1
Summary of the method: as §1

ralimetinib = compound: CC(C)(C)Cn1c(N)nc2ccc(-c3[nH]c(C(C)(C)C)nc3-c3ccc(F)cc3)nc21 [ralimetinib]
Summary of the method: as §1

[10] = compound: CC(C)(O)CC(=O)NCCn1ccc2ncnc(Nc3ccc(Oc4cccc(C(F)(F)F)c4)c(Cl)c3)c21
Summary of the method: as §1

[11] = compound: CC(C)C1=C2N=C(C=C(N2N=C1)NCC3=CC=CC=C3)NCCCCCCN
Summary of the method: as §1

[12] = compound: CC1=C(C(CC(=O)N1)C2=CC=C(C=C2)C(F)(F)F)C(=O)NC3=C(C=C4C(=C3)C=NN4)F
Summary of the method: as §1

[13] = compound: CC1=C(C2=C(C=C1)C(=O)C3=CC=CC=C3N2CCCN)C
Summary of the method: as §1

[14] = compound: CC1=C(C=C(C=C1)NC(=O)C2=CC(=CC=C2)C(C)(C)C#N)NC3=CC4=C(C=C3)N=CN(C4=O)C
Summary of the method: as §1

[15] = compound: CC1=C(C=C(C=C1)NC(=O)C2=CC(=CC=C2)N(C)C)NC(=O)C3=CC=C(C=C3)O
Summary of the method: as §1

[16] = compound: CC1=CC=C(C=C1)SC2=C3C=C(SC3=CN=C2)C(=O)N
Summary of the method: as §1

UniProt Q13409, sequence (Q13409 whole entry, looked up): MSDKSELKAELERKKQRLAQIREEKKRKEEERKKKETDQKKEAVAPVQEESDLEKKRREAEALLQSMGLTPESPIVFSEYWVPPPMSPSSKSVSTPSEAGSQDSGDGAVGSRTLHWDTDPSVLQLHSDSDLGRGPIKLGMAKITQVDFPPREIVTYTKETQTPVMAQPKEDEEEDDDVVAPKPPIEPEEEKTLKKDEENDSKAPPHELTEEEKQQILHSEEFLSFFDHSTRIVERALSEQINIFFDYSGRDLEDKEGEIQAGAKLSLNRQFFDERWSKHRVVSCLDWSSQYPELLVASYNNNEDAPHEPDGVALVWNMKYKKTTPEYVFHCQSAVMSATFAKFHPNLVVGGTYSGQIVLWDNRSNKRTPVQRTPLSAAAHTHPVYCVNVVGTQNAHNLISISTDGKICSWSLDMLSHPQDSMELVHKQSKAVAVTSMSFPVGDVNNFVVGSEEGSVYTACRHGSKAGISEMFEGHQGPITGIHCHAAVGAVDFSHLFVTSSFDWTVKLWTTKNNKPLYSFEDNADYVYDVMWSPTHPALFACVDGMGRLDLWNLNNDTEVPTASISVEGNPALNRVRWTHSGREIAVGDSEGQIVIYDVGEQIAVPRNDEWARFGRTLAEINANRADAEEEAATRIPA
UniProt Q9NX74, sequence (Q9NX74 whole entry, looked up): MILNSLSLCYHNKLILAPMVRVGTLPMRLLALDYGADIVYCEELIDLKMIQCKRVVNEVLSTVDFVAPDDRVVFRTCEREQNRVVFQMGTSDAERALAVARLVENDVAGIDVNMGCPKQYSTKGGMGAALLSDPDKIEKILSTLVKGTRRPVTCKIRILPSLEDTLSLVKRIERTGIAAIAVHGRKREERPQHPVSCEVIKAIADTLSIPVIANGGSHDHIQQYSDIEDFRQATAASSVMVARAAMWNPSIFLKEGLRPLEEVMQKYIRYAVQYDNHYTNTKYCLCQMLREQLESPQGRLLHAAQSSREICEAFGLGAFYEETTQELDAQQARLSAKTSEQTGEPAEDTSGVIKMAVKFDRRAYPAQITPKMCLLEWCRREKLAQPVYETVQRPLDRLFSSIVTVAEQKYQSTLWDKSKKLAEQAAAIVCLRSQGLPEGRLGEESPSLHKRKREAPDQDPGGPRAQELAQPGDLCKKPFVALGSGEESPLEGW
UniProt Q8NFF5, sequence (Q8NFF5 whole entry, looked up): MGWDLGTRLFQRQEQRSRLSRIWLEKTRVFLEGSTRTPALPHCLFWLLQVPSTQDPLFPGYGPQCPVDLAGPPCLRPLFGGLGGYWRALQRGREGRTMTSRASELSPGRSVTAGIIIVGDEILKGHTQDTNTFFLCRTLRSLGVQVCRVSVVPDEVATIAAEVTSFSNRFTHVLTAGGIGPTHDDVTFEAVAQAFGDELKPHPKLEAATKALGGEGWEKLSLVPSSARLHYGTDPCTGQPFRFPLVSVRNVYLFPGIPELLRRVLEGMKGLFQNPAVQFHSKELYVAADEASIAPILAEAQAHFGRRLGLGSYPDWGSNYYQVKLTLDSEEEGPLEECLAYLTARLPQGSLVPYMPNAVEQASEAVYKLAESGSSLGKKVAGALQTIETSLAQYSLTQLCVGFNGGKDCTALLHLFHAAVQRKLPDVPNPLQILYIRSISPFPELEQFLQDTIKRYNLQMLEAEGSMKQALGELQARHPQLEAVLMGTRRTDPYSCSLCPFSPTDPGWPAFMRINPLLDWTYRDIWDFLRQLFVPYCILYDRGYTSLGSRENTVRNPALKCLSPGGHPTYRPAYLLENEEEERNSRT
UniProt P11171, sequence (P11171 whole entry, looked up): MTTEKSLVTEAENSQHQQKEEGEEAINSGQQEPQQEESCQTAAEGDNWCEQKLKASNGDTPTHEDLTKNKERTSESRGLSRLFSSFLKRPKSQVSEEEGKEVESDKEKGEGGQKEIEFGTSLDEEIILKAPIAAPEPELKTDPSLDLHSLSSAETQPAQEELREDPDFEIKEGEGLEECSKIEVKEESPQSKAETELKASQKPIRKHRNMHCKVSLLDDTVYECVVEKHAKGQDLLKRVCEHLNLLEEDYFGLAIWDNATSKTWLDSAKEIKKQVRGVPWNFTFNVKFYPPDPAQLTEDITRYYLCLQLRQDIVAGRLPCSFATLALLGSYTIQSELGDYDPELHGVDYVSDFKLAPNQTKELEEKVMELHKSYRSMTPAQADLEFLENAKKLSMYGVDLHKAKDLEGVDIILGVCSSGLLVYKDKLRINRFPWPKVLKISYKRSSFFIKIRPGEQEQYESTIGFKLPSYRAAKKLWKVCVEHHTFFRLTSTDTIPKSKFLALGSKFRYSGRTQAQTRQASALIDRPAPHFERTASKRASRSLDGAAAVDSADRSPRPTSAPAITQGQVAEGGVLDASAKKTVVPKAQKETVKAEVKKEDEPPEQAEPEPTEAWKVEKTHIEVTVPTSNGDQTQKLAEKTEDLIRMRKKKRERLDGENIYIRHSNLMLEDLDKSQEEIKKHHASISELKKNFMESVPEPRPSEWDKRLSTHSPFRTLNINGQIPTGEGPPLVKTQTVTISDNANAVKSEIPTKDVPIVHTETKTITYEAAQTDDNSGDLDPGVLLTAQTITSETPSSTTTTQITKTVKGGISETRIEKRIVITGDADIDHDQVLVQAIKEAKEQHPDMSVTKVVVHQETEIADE
UniProt P06241, sequence (P06241 whole entry, looked up): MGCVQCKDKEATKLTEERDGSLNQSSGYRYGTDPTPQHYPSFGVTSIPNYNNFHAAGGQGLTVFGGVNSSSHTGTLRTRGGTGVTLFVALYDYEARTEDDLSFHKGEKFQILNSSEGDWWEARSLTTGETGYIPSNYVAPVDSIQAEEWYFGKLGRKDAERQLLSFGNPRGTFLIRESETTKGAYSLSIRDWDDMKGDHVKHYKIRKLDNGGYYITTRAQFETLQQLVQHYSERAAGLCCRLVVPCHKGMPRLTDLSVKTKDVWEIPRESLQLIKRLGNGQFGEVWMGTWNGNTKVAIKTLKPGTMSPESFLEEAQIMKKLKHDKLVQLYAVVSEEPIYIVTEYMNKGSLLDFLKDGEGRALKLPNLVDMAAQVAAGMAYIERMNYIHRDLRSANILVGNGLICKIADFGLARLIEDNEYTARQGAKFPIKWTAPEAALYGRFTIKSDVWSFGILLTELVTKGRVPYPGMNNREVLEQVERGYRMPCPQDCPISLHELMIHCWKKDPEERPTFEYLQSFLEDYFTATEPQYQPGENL
UniProt Q86UY5, sequence (Q86UY5 whole entry, looked up): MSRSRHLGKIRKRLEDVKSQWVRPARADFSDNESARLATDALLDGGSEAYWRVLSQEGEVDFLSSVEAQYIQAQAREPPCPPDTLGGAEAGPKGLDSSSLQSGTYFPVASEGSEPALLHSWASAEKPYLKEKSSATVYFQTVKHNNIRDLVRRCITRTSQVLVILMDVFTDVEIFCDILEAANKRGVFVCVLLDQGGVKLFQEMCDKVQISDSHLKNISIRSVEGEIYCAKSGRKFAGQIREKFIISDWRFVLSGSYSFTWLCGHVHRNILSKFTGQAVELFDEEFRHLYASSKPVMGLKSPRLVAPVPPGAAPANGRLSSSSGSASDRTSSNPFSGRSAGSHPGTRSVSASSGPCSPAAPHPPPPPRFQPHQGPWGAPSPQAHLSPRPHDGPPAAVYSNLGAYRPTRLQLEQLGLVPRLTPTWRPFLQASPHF
UniProt P37268, sequence (P37268 whole entry, looked up): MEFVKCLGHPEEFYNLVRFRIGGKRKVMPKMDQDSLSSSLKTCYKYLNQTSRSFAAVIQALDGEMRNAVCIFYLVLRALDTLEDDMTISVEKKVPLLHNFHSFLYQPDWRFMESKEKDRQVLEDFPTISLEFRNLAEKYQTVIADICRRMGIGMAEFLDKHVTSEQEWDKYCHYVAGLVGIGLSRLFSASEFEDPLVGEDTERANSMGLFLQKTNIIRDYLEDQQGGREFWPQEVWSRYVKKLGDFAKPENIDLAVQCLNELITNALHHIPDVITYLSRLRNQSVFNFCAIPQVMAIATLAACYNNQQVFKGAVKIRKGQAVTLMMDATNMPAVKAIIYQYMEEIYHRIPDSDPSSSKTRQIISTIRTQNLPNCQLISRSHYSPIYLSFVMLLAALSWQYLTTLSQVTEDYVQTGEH
UniProt Q8N9F7, sequence (Q8N9F7 whole entry, looked up): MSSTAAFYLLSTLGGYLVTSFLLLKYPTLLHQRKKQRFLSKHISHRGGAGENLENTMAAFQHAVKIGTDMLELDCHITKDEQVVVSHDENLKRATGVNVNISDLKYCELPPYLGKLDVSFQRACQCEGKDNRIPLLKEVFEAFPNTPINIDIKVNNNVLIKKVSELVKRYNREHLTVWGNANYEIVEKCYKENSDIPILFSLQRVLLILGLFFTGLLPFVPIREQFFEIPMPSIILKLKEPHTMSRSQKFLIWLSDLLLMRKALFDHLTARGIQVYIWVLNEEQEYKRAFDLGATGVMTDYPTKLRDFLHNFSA
UniProt Q15125, sequence (Q15125 whole entry, looked up): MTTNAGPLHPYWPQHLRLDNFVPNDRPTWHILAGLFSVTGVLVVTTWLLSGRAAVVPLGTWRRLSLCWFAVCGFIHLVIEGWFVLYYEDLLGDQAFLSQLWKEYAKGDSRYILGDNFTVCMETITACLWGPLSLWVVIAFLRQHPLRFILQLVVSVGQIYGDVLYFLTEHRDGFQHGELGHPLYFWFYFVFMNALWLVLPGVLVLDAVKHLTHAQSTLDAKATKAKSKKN
UniProt O43427, sequence (O43427 whole entry, looked up): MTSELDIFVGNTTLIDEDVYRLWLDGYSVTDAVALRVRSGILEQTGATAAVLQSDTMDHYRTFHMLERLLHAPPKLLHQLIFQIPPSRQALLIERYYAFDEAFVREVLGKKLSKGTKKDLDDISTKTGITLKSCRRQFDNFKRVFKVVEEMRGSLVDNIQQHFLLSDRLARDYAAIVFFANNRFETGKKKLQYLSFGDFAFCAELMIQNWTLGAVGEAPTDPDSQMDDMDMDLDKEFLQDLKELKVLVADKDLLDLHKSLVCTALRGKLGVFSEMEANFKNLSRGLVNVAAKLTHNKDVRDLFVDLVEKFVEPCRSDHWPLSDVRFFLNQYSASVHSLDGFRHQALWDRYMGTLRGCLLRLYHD

Target | log2 fold change (erlotinib) | log2 fold change [1] | log2 fold change [2] | log2 fold change [3] | log2 fold change [4] | log2 fold change [5] | log2 fold change [6] | log2 fold change [7] | log2 fold change [8] | log2 fold change (IRAK-1-4 Inhibitor I) | log2 fold change (ibrutinib) | log2 fold change [9] | log2 fold change (ralimetinib) | log2 fold change [10] | log2 fold change [11] | log2 fold change [12] | log2 fold change [13] | log2 fold change [14] | log2 fold change [15] | log2 fold change [16]
EBP (UniProt Q15125) | 0.055 | 0.015 | -0.073 | -0.068 | 0.01 | -0.03 | -0.128 | 0.008 | 0.047 | 0.086 | -0.023 | 0.002 | 0.004 | -0.022 | 0.02 | 0.01 | -0.025 | -0.016 | -0.152 | 0.005
FADS3 (UniProt Q9Y5Q0) | 0.075 | -0.355 | -0.052 | 0.118 | 0.016 | -0.072 | -0.124 | 0.109 | -0.291 | -0.097 | 0.11 | -0.02 | -0.123 | 0.075 | -0.051 | 0.074 | -0.49 | 0.015 | 0.017 | -0.017
DYNC1I2 isoform 2 (UniProt Q13409) | -0.012 | -0.032 | 0.108 | -0.088 | -0.127 | -0.002 | 0.055 | 0.005 | -0.006 | 0.01 | -0.101 | -0.032 | -0.04 | -0.032 | -0.017 | – | 0.083 | -0.019 | -0.047 | 0.012
EGLN1 (UniProt Q9GZT9) | 0.006 | 0.016 | 0.034 | 0.028 | -0.027 | 0.006 | -0.005 | 0.015 | -0.019 | -0.021 | -0.041 | 0.007 | 0.01 | 0.072 | 0.029 | 0.013 | -0.029 | 0.013 | 0.029 | 0.038
FDFT1 (UniProt P37268) | -0.002 | -0.072 | -0.038 | 0.176 | 0.001 | 0.211 | 0.115 | 0.005 | 0.024 | -0.014 | -0.004 | -0.014 | -0.014 | 0.018 | 0.013 | -0.034 | -0.028 | -0.02 | 0.017 | 0.012
GABPB1 isoform 3 (UniProt Q06547) | -0.03 | -0.042 | -0.051 | 0.016 | 0.045 | -0.048 | -0.035 | -0.032 | 0.084 | 0.078 | 0.085 | -0.027 | 0.043 | -0.068 | 0.121 | – | 0.099 | -0.051 | -0.042 | 0.03
GDPD1 (UniProt Q8N9F7) | -0.037 | 0.248 | -0.112 | 0.001 | -0.041 | 0.011 | -0.024 | 0.032 | 0.086 | 0.038 | 0.039 | -0.058 | 0.06 | -0.137 | 0.047 | -0.032 | -0.001 | 0.055 | 0.024 | -0.063
FXR1 (UniProt P51114) | 0.041 | 0.012 | -0.039 | -0.011 | -0.024 | 0.002 | -0.082 | -0.015 | -0.008 | -0.057 | 0.023 | -0.011 | -0.017 | 0.032 | 0.002 | 0.014 | -0.006 | -0.01 | 0.02 | 0.016
GBF1 (UniProt Q92538) | 0.044 | 0.043 | -0.036 | -0.009 | 0.002 | -0.008 | -0.012 | -0.007 | 0.023 | 0.058 | 0.007 | -0.001 | 0.051 | -0.03 | -0.011 | -0.003 | -0.011 | -0.015 | 0.017 | 0.012
EEF1A1P5 (UniProt Q5VTE0) | 0.014 | -0.054 | 0.023 | 0 | 0.001 | -0.01 | -0.065 | -0.048 | 0.022 | 0.003 | -0.01 | -0.007 | 0.001 | -0.014 | 0.032 | 0.008 | 0.019 | -0.006 | 0.012 | -0.011
FAM83A (UniProt Q86UY5) | 0 | 0.168 | 0.097 | 0.038 | -0.054 | -0.107 | -0.031 | -0.062 | 0.008 | 0.019 | 0.125 | 0.006 | 0.008 | 0.053 | -0.06 | 0.018 | 0.023 | 0.035 | -0.023 | 0.026
FLAD1 (UniProt Q8NFF5) | 0.001 | -0.108 | -0.047 | -0.054 | -0.035 | 0.012 | 0.045 | -0.028 | -0.027 | 0.001 | -0.011 | 0.002 | 0.016 | -0.014 | -0.072 | -0.004 | -0.026 | 0.002 | 0.011 | 0.015
FIBP (UniProt O43427) | -0.071 | -0.027 | 0.022 | 0.067 | 0.018 | 0.041 | 0.079 | -0.064 | 0.029 | 0.006 | 0.015 | 0.02 | 0.032 | -0.026 | 0.028 | 0.057 | 0.036 | 0.01 | 0.024 | 0.011
DUS2 (UniProt Q9NX74) | 0.006 | 0.007 | 0.017 | 0.057 | 0.027 | 0.021 | 0.033 | -0.016 | 0.05 | -0.004 | 0.071 | -0.036 | 0.026 | 0.097 | -0.003 | -0.056 | -0.029 | -0.004 | 0.091 | 0.01
EPB41 (UniProt P11171) | -0.024 | -0.021 | -0.068 | 0.006 | -0.005 | 0 | 0.014 | 0.004 | 0.008 | -0.028 | 0.01 | 0.026 | 0.009 | 0.012 | -0.003 | -0.001 | 0.018 | -0.023 | 0.01 | 0.044
FYN (UniProt P06241) | -0.028 | 0.02 | 0.025 | 0.028 | -0.062 | 0.058 | 0.092 | 0.132 | -0.018 | -0.145 | 0.79 (active) | 0.046 | 0.09 | -0.13 | 0.003 | – | -0.042 | -0.069 | 0.052 | 0.021
